Among all 220,000 compounds or so, about 800 (0.36%) were called active. What follows is part of a selection rich in actives, with near analogues and random picks from the rest. Unmarked numbers belong to inactive results.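 The calls were made as follows: active = inhibition above about 30% (limit read from the data); inactive = the rest.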
biological target: Eukaryotic translation initiation factor 4E (Mus musculus) + Eukaryotic translation initiation factor 4 gamma 1 (Homo sapiens) (UniProt P63073+Q04637); test: blockers of eIF4G binding by eIF4E – biochemical, uHTS, TR-FRET, eIF4GI fragment, primary screen (AID 782); details: TR-FRET eIF4E-eIF4GI(517-606) binding, 2 h; at 21.7 µM; hits give high values;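 also: 0% = full FRET control wells and 100% = background wells lacking eIF4GI fragment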
Sequence (P63073 whole entry, looked up, the tested form may be a part): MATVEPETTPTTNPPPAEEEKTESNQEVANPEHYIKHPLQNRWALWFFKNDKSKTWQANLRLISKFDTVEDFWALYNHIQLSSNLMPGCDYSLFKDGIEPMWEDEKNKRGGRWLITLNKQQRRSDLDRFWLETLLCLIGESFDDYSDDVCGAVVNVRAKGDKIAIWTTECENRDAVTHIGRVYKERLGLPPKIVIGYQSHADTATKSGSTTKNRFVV
Sequence (Q04637 whole entry, looked up, the tested form may be a part): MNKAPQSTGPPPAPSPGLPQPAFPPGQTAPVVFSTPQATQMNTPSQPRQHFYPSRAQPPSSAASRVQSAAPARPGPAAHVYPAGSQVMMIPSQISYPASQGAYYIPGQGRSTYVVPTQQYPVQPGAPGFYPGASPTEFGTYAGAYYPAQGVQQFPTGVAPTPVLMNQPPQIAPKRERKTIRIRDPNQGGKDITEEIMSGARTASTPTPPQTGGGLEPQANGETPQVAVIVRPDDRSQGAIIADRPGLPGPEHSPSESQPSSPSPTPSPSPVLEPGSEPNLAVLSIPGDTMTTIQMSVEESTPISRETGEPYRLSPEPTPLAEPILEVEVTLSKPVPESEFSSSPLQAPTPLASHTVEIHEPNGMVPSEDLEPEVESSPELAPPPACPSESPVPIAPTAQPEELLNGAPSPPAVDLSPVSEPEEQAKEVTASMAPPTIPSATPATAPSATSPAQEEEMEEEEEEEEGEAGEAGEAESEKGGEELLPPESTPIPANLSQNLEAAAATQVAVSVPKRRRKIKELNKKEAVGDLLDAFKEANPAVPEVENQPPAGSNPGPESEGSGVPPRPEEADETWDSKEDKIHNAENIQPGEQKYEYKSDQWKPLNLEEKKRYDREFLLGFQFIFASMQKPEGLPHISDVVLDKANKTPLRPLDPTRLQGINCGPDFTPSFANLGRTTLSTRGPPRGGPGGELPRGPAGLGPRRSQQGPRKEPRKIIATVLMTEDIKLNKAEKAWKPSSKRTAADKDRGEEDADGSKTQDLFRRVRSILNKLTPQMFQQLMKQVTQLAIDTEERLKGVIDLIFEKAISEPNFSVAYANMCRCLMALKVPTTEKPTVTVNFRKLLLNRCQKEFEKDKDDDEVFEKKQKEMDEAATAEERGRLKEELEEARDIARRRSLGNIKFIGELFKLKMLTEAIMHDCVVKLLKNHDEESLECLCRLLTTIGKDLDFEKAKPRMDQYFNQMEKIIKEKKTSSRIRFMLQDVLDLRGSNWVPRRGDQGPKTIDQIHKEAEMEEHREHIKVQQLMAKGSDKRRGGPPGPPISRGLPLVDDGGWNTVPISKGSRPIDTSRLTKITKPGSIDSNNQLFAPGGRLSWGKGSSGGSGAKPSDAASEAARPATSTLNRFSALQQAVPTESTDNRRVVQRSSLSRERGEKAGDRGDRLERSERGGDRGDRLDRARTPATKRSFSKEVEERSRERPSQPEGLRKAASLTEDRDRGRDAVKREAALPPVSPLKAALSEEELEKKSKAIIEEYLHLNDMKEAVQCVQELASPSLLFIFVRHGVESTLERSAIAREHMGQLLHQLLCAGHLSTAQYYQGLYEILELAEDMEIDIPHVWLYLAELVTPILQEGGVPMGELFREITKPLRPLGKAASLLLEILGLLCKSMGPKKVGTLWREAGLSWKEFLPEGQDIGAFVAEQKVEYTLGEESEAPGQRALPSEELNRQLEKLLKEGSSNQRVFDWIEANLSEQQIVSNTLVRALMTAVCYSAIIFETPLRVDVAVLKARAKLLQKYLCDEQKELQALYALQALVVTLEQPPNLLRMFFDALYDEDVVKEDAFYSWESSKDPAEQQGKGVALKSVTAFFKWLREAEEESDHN

SMILES	inhibition
CCNC(=S)N1CCN(CCN=CC2=C(O)CC(C)(C)CC2=O)CC1	2.72%
Cc1c(CN2CCC(CO)(CCOc3ccccc3)CC2)[nH]c2ccc(Cl)cc12	3.73%
O=C1Nc2cc(Cl)c(Cl)cc2N(O)N1c1ccccc1Cl	0.39%
CN(C(=O)Nc1ccc(Cl)cc1)n1cnc2ccccc2c1=O	-1.03%
Cc1ccc(NC(=O)/C(=C\c2ccccc2)NC(=O)c2ccco2)cc1	-2.75%
O=c1[nH]c2ccccc2n2c(-c3ccccc3)nnc12	52.5% [fluorescence artefact?] (active)
CCOc1ccc(C2c3[nH]c4ccccc4c3CCN2Cc2cn(CC)nc2C)cc1 (stereo not drawn)	1.87%
CC1(C)CC(N(Cc2ccccc2)C(=O)Cc2ccccc2)CCO1 (stereo not drawn)	1.78%
C/C(=N\OCC(=O)O)c1ccc(Cl)cc1	1.37%
CCOc1cc(C(=S)N2CCOCC2)ccc1O	30.5% [fluorescence artefact?] (active)
COC(=O)[C@@H]1C[C@@]2(O)[C@H](O)[C@H](O)[C@H](O)C[C@H]2N1Cc1ccc(C)s1	-1.88%
Cc1c(C(=O)N/N=C/c2ccccc2)[nH]c2c([N+](=O)[O-])cccc12	94.2% (active)
COc1ccc(/C(N)=N/OC(=O)CCCc2ccccc2)cc1	-2.25%
COc1ccc(N2CCN(C(=O)/C(C#N)=C/c3ccccc3)CC2)cc1	1.4%
Cc1[nH]n(C)c(=O)c1C(=O)c1c(-c2c(Cl)cccc2Cl)noc1C	-1.16%
Cc1ccnc(NC(=O)C(C)N2C(=O)c3ccccc3C2=O)c1 (stereo not drawn)	1.43%
Cc1ccc(S(=O)(=O)N2CCN(S(=O)(=O)N3CCOCC3)CC2)cc1	0.52%
COc1ccccc1-n1ccnc1SCC(=O)NC(C)(C)C	-3.84%
C=C1CCN([C@H](C(=O)NCc2cc(OC)c(OC)c(OC)c2)C(C)C)S(=O)(=O)c2ccccc21	-2.58%
C=C(C)C(=O)O[C@H]1C/C(C)=C\C(=O)/C=C(\C)[C@H](O)[C@@H]2OC(=O)C(=C)[C@@H]21	2.79%
Nc1nc(SCc2ccccc2Cl)n[nH]1	-1.58%
Cc1ccc(SCC(=O)Nc2ccc3c(c2)OCCO3)cc1	0.94%
Cc1ccc(S(=O)(=O)NNC(=S)NC(C)(C)C)cc1	2.84%
Brc1ccc(-c2noc(-c3ccccc3)n2)o1	3.6%

SMILES	inhibition
Cc1cc(C)cc(NC(=O)COC(=O)c2cc(C)oc2C)c1	-0.87%
COc1ccc(N2CCN(C(=S)Nc3ccc(S(N)(=O)=O)cc3)CC2)cc1	2.56%
CC(C)(C)NC(=O)Cn1cnc2cc([N+](=O)[O-])ccc2c1=O	6.94%
Oc1c(C(c2ccccn2)N2CCOCC2)ccc2cccnc12 (stereo not drawn)	5.26%
Cc1nn(CC(=O)N/N=C/c2ccc(F)cc2)c(C)c1[N+](=O)[O-]	10.1%
O=C1C(Cc2ccc(O)cc2)NC(=S)N1Cc1ccccc1 (stereo not drawn)	4.64%
O=[N+]([O-])c1cc(Cl)cc(/C=N/NC(=S)Nc2cc(S(=O)(=O)N3CCOCC3)ccc2Cl)c1O	37.9% (active)
S=c1[nH]nc(-c2ccco2)n1/N=C/c1ccc(Br)s1	49.9% (active)
Cn1c(S(=O)(=O)O)nc2ccccc21	3.14%
CCCCNC(=O)N1CCN(S(C)(=O)=O)CC1	2.45%
CC(C)(C)CN1C(=O)C(=O)NC[C@H]1Cc1cccc2ccccc12	3.22%
CN=C1C=C/C(=N/N=c2\ccn(O)cc2C)C=C1C	3.23%
Cc1cc(Br)ccc1SCC(=O)OCC(=O)NCc1ccc2c(c1)OCO2	2.11%
CCOc1ccccc1/C=N/NC(=O)CNC(=O)COc1ccccc1	0.46%
CC(C)NC(=S)NN=C1CCCCCCCCCCC1	-4.16%
CCc1ccc(N(CC(=O)Nc2sc3c(c2C(=O)OC)CCCC3)S(C)(=O)=O)cc1	1.86%
CSc1nc(C)nc(C2CC2)c1C#N	-3.41%
N/C(=N\S(=O)(=O)c1cc(C(F)(F)F)cc(C(F)(F)F)c1)c1cccs1	0.14%
COc1ccc(NC2=CC(=S)NC(C)(C)C2)cc1	0.37%
CC(=O)Nc1ccc(S(=O)(=O)N(C)c2ccc(OCC(=O)OCC(=O)N3CCCCC3)cc2)cc1	-2.79%
CCc1cccc(C)c1NC(=S)N(CCCN1CCN(C)CC1)Cc1cccs1	-3.86%
O=S(=O)(c1ccc(Cl)cc1)N1CCCN(c2ccc(C(F)(F)F)cn2)CC1	2.55%
Cc1cccc(N(C)C(=O)c2cc3c(=O)[nH]c4ccc(C)cc4c3s2)c1	-9.17%
N/C(=N\S(=O)(=O)c1ccc(Cl)cc1)N1CCOCC1	-0.17%

SMILES	inhibition
Cc1cc(C)n(-c2nnc(N3CCN(c4ccccc4)CC3)nn2)n1	1.58%
CCOc1ccc(/C=N/NC(=O)CSc2ccccn2)cc1O	-2.92%
COc1ccc(C2C(C(=O)N3CCN(c4ccc(OC)cc4)CC3)c3ccccc3C(=O)N2C)cc1 (stereo not drawn)	-1.58%
Cc1ccc(Nc2ccc(C(N)=O)cc2[N+](=O)[O-])cc1	-0.72%
CC(Sc1nnnn1C)C(=O)NC(=O)NC1CCCCC1 (stereo not drawn)	3.38%
O=S(=O)(NCCOc1cccc2cccnc12)c1ccc(F)cc1	-10.8%
Cc1ccc(-c2nc(SCC(=O)Nc3ccccc3OC(F)F)c3c(C)c(C(=O)O)sc3n2)cc1	34.5% (active)
CNc1ccc(NC(C)=O)cc1[N+](=O)[O-]	-0.25%
CC(C)(C)NC(=O)NC(=O)COC(=O)Cc1c(F)cccc1Cl	0.46%
O=C(COc1cccc2ccccc12)Nc1cc(S(=O)(=O)N2CCOCC2)ccc1N1CCOCC1	-0.21%
O=C(NNS(=O)(=O)c1ccccc1C(F)(F)F)c1cc2ncc(C(F)(F)F)cc2s1	9.76%
CC(C)CNc1ncnc2c1cnn2Cc1ccc(Cl)cc1	-0.57%
Cc1ccc(-n2ccc(=O)c(C(=O)O)n2)cc1	1.06%
C/C(CC(=O)Nc1ccc(C)cc1C)=N\NC(=O)C(C)C	-1.71%
COc1ccc(Cc2nnc(NC(=O)Cc3cccs3)s2)cc1	30.8% (active)
C=C1C2C[C@H](O)C(C)(C)[C@@]2(O)[C@H](O)C[C@]23C[C@@](C)(O)[C@H](CC[C@H]12)[C@H]3O (stereo partly drawn)	-4.67%
COCCn1c(C)cc(C(=O)CSc2nc3ccccc3c(=O)n2C(C)COC)c1C (stereo not drawn)	-1.77%
CCOC(=O)c1c(N)sc2c1CCCC2=O	-0.22%
Nc1ccc2nc3c(=O)[nH]c(=S)[nH]c3nc2c1	55.7% (active)
O=C1c2ccccc2C(O)N1Cc1ccccc1 (stereo not drawn)	-4.18%
O=C(C1CCCN1S(=O)(=O)c1ccc(Br)cc1)N1CCOCC1 (stereo not drawn)	-1.1%
C=CCn1c(-c2sc(-c3ccccc3)nc2C)n[nH]c1=S	3.95%
C=CCn1c(-c2ccccc2OCC)n[nH]c1=S	-7.58%
O=c1cc(O)nc(SCc2ccccc2Cl)[nH]1	-11.7%

SMILES	inhibition
COc1ccc(C(=O)Cn2nnc(-c3ccc(N4CCOCC4)cc3)n2)cc1OC	-9.64%
COC(=O)c1cc2n(n1)CCCNC2=O	2.7%
Cc1cc2nc3c(=O)n(Cc4ccccc4)c(=O)[nH]c3nc2cc1N	7.59%
COCc1cc(=O)[nH]c(-c2ccc(C(F)(F)F)cc2)n1	-4.61%
CCc1ccc(NC(=O)CC2C(=O)NCCN2C(=S)Nc2ccccc2)cc1 (stereo not drawn)	2.38%
CN(C)CCCN(Cc1cc2cc3c(cc2[nH]c1=O)OCCO3)C(=O)NC1CCCCC1	2.76%
CCOC1CS(=O)(=O)CC1OCC (stereo not drawn)	-1.77%
CC(C)(C)c1ccc(/C=C2\SC(=O)N=C2N)cc1	2.64%
COc1cc2c(cc1OC)CC1(CCCCC1)N=C2	-2.07%
C/C=C/C(=O)Nc1nnc(C(C)C)s1	-1.19%
Cc1ccc(NC(=O)Nc2cc(-c3ccccc3)nn2C)cc1Cl	1.28%
CCN(Cc1ccccc1)C(=O)CN1C(=S)NC(C)(C)CC1C (stereo not drawn)	-8.44%
CCCn1nc2cc(C(=O)NCc3ccccc3)ccc2c1OCC	5.83%
COc1ccccc1NC(=O)CSc1nc2sc(C)c(C)c2c(=O)n1Cc1ccco1	-13.8%
Cc1ccc(S(=O)(=O)NC(=O)N2CCCN(Cc3ccc(F)cc3)CC2)cc1	0.62%
O=C(NCc1ccccn1)c1ccc2nc(-c3ccco3)c(-c3ccco3)nc2c1	2.59%
O=[N+]([O-])C(=c1ccc2c(c1)N1C3=C(CCCC3)CC3CCCCC31N=2)[N+](=O)[O-] (stereo not drawn)	34.6% (active)
Cc1cc(-c2n[nH]c(=S)n2/N=C/c2ccco2)n[nH]1	-0.15%
Clc1ccc(-c2nc3ccccn3c2CN2CCSCC2)cc1	3.32%
CN(c1ccccc1)S(=O)(=O)c1ccc(Cl)c(C(=O)OCC(=O)N2CCOCC2)c1	-1.49%
CCOc1ccc(-n2cnc3c(=O)[nH]c(N)nc32)cc1	-1.7%

Source: PubChem BioAssay AID782 (Emory University Molecular Libraries Screening Center, 2007)
